VLA-4 inh = inhibition in a human VLA-4 binding assay | P13612 | VLA-4 expressing cells, ligand binding flow cytometry | inhibition, % (about 7 µM as worked out from the volumes in the protocol) | actives 0.2% (n = 330,000) | AID 2557; in the data active = inhibition above about 50%
Target sequence (P13612 whole entry, looked up): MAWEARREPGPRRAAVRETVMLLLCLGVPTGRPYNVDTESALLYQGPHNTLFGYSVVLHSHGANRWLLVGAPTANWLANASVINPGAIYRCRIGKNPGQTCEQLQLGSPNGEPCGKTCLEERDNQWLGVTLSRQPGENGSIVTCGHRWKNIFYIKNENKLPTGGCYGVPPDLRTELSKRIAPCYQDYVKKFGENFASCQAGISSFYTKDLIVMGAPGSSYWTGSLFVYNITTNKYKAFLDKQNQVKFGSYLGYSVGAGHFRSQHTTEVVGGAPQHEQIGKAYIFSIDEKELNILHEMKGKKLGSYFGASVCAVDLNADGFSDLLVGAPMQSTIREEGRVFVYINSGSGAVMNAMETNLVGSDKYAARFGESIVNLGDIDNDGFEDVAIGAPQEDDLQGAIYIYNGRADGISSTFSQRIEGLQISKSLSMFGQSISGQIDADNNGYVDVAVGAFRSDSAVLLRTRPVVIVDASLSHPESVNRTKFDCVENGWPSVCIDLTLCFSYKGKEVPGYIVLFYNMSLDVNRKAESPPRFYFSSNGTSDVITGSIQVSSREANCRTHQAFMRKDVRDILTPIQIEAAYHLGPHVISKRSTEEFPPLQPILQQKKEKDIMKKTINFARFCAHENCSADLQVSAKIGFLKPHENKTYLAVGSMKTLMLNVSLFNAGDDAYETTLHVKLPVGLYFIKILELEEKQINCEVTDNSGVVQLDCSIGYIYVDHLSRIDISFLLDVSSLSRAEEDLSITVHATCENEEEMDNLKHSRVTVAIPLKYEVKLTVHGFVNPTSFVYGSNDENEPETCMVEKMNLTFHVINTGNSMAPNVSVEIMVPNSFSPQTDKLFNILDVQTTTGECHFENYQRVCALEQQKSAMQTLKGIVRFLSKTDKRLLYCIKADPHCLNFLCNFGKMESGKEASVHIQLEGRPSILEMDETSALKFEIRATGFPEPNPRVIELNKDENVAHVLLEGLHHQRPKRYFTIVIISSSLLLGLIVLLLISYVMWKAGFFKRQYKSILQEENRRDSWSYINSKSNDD
SUMO Mot1 rescue = inhibitors of SUMOylation pathway: yeast Mot1-301 growth rescue; S. cerevisiae Mot1-301 growth rescue, ATP luminescence, 38.5C; percent above DMSO median, 100 means doubled; actives 1% (n = 320,000); growth rescue, % at 18.8 µM; AID 2716;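 active = every valid replicate shows activation above 250% relative to neutral control wells; inactive = the rest, any valid replicate at or below 250%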
Efflux pump inh = antifungal efflux pump inhibition, Nile Red retention | S. cerevisiae Candida pump triplex | actives 0.44% (n = 330,000) | inhibition, % at 10 µM;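 active = plate passing quality check with inhibition over a set limit, or well fluorescence over plate mean plus 4 SD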;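 also: Nile Red retained in pooled yeast measured as flow cytometry median fluorescence; higher means more Nile Red kept so more efflux inhibition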
A1 inh = inhibitors of the anti-apoptotic protein A1, read as caspase activation. MEF A1-2A-BIM cells, Caspase-Glo 3/7 luminescence, 3 h; percent of clofoctol response, vehicle zero. AID 2462. caspase activation, % (no concentration beside the values). actives 0.066% (n = 330,000);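 active = over half of replicate activation scores above 10%, or exactly half above 10 with the replicate mean above 10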
AHR activator = human AHR activation | AHR-responsive luciferase reporter cells, luminescence | activation, % at 5 µM | actives 2.5% (n = 320,000) | AID 2796; in the data active = activation above about 47%
ALR inh = human ALR oxidase inhibition via reduced H2O2 | AID 485317 | actives 3.8% (n = 290,000) | inhibition, % (test concentration not listed) | purified ALR, DTT oxidation, H2O2 HRP-luminol luminescence | P55789;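 active = mean replicate inhibition above about 79%, with every replicate also reaching it, limit read from the data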
Numbers stand for hits; 0 = inactive; ? = inconclusive; - = not tested or not shown; + = active, no number. Hits are enriched below; roughly 7.2% of the tested compounds scored in any of these assays.

SMILES	VLA-4 inh	SUMO Mot1 rescue	Efflux pump inh	A1 inh	AHR activator	ALR inh
O=C1CCCCN1CC(=O)N1CCCC(Nc2ccc(F)c(F)c2)C1 (stereo not drawn)	0	0	0	0	0	0
CCc1nc(SCC(=O)NC2CC2)c2c(C)c(C)sc2n1	0	0	0	0	52	0
Cc1c(Cl)cccc1Nc1ccccc1C(=O)O	0	0	0	0	0	97.9
O=C1CCC(C(=O)N2CCN(c3ccc(F)cc3)CC2)CN1CC1CCCCC1 (stereo not drawn)	0	0	0	0	0	0
O=C(Nc1nnc(-c2ccco2)o1)c1ccc(Cl)s1	0	0	0	0	0	96
O=C(Cc1ccccc1)NCC(=O)OCC(=O)c1ccccc1Cl	0	0	0	0	0	77
Cc1ccc(Nc2nc3ccccc3n3nnnc23)cc1	0	0	0	0	52	0
O=C(CSc1nc2ccccc2[nH]1)NC1CCCC1	0	0	0	0	0	0
COCC(CN1CCN(C2=NS(=O)(=O)c3ccccc32)CC1)OC(=O)c1ccccc1 (stereo not drawn)	0	0	0	0	0	-
Cc1ccc2oc(-c3cccc(NC(=O)c4ccc(Br)o4)c3)nc2c1	0	0	0	0	60	0
CCc1ccc(Nc2nnc(SCc3cc(=O)n4ccsc4n3)s2)cc1	0	0	0	0	0	0
O=C(CSc1nnnn1Cc1ccccc1)Nc1cccc(F)c1	0	0	0	0	0	-
CCOC(=O)C(CC)(CCC(=O)O)c1csc(Nc2ccc(C)cc2)n1 (stereo not drawn)	0	0	0	0	0	98.6
COc1ccccc1NC(=O)/C(=C\c1cccs1)NC(=O)c1ccco1	0	0	0	0	66	0
CC(Cc1cccnc1)NC(=O)c1cc(COc2ccc(F)cc2Cl)on1 (stereo not drawn)	0	0	0	0	0	0
CC1CCCCN1CCCNc1c(C=O)c(=O)[nH]c2ccccc12 (stereo not drawn)	0	0	0	0	-	0
COc1ccc(NC(=O)CSc2nc(=O)n(CCN3CCOCC3)c3c2CCC3)cc1	0	0	0	0	0	98.5
Clc1ccc(-c2nc3cnccn3c2NC2CCCC2)cc1	0	0	0	0	51.3	98.7
O=C(Cc1ccccc1)NNC(=O)Nc1ccccc1	0	0	0	0	0	-
COc1ccc(N(C(=O)c2ccco2)C(C(=O)NC2CCCC2)c2ccccc2)cc1 (stereo not drawn)	0	0	0	0	0	-
Cc1ccc(S(=O)(=O)N2[C@@H](c3ccc(Cl)cc3)C(C(=O)O)=CC[C@H]2c2cccs2)cc1	0	0	0	0	0	0
Cc1cc(=O)n2[nH]c(-c3cccnc3)nc2n1	0	0	0	0	0	0
CCOC(=O)C1=C(O)/C(=C\c2ccc(O)c(OCC)c2)N=C1C	0	0	0	0	0	95
CCN(CC)c1ccc(NC(=O)CN2CCN(c3ccccc3F)CC2)cc1	0	0	0	?	0	99.1
CC1(C)C(C=C(Cl)Cl)C1C(=O)N(Cc1ccccc1Cl)C1CCS(=O)(=O)C1 (stereo not drawn)	0	0	0	0	0	0
SMILES	VLA-4 inh	SUMO Mot1 rescue	Efflux pump inh	A1 inh	AHR activator	ALR inh
COc1ccccc1NC(=O)c1cc(-c2ccc(C)o2)nc2ccccc12	0	0	0	0	71.8	-
COC(=O)CCC(=O)Nc1ccc(S(=O)(=O)Nc2cc(OC)nc(OC)n2)cc1	0	0	0	0	73.5	0
Cc1nc2nc(-c3ccccc3)nn2c(C)c1C	0	0	0	0	0	0
CCC(=O)Nc1ccc(C(=O)CSc2nnc(-c3cccnc3)o2)cc1	0	0	0	0	0	0
CCS(=O)(=O)c1ncc(Cl)c(C(=O)Nc2ccc(S(=O)(=O)N3CCCC(C)C3)cc2)n1 (stereo not drawn)	0	0	0	49	0	0
C=CCSc1nc(N)c(C(=O)Nc2ccccc2)cc1C#N	0	0	0	0	0	-
COc1cc(C(C#N)N2CCC(c3ccccc3)=N2)ccc1O (stereo not drawn)	0	0	0	0	0	0
COc1ccc(N2CCN(CC(=O)Nc3cccc(S(=O)(=O)N4CCOCC4)c3)CC2)cc1	0	0	0	0	0	77.6
O=C(CN1CCN(c2ccc(O)cc2)CC1)Nc1cc([N+](=O)[O-])ccc1Cl	0	0	0	0	0	98.9
Cc1occc1C(=O)NCCc1ccc(Cl)cc1	-	0	0	0	0	96
Cc1ccc(O)c(NC(=O)C2CCCN2C(=O)OCc2ccccc2)c1 (stereo not drawn)	0	0	0	0	0	87
COc1ccc(OC)c(Nc2nc(C3CC3)nc3c2nnn3Cc2ccccc2)c1	0	0	0	0	0	0
O=C(CSc1nnc(-c2ccccc2F)o1)NC(=O)Cc1ccccc1	0	0	0	0	0	-
Cc1c2c(nc3nc4ccccc4n13)CC(C)(C)CC2=O	0	0	0	0	0	0
COc1cccc(CN2CC(C(=O)NCCN3CCOC3=O)CCC2=O)c1 (stereo not drawn)	0	0	0	0	0	0
CC1(C)CC2(CC(c3ccc(F)cc3)c3ccc(O)cc3O2)NC(=S)N1 (stereo not drawn)	0	0	0	0	0	0
CCCCOc1ccc(CC2CCC(=O)NC2=O)cc1 (stereo not drawn)	0	+	0	0	0	0
CC12CCC(=O)N1C(C(=O)N1CCN(S(=O)(=O)c3cccc(C(F)(F)F)c3)CC1)CS2 (stereo not drawn)	0	0	0	0	0	-
C=CCn1c(SCC(=O)c2ccc(Cl)cc2)nnc1-c1ccc2c(c1)OCO2	0	0	0	0	0	92
CCn1c(SCC(=O)Nc2c(C)n(C)n(-c3ccccc3)c2=O)nc2c1c(=O)n(C)c(=O)n2C	0	0	0	0	0	0
COc1cccc(C(=O)NNC(=O)CCN2CCN(c3ccccc3)CC2)c1	0	0	0	0	0	86
CN=c1sc(C(=O)Nc2ccccc2)c(C)n1C	0	0	0	0	71.5	0
Cc1ccc(S(=O)(=O)N(C)/C(=N/S(=O)(=O)c2ccccc2)c2ccccc2)cc1	0	0	0	0	0	99.4
CCN(CC)C(=O)c1ccccc1NC(=O)c1cccc(S(=O)(=O)N(CC)CC)c1	0	0	0	0	0	0
O=C(c1cccs1)N1CCN(c2cc(Cl)ccc2Cl)CC1	0	0	0	0	0	0
SMILES	VLA-4 inh	SUMO Mot1 rescue	Efflux pump inh	A1 inh	AHR activator	ALR inh
Cn1c(=N)n(CC(O)c2ccco2)c2ccccc21 (stereo not drawn)	0	-	0	0	0	0
COc1cccc(-n2c([S-])c(C(=O)Nc3ccc(S(=O)(=O)N4CCOCC4)cc3)[n+]3cc(C(N)=O)ccc23)c1	0	0	0	0	64.5	-
CC(C)OC(=O)CSc1nnc(SCc2cccc3ccccc23)s1	0	0	0	0	0	0
CCOC(=O)C1CCN(C(=O)CN2C(=O)COc3ccc(C(C)(C)C)cc32)CC1	0	0	0	0	0	0
O=C(O)c1ccc(N/N=C/c2ccc3c(c2)OCO3)cc1	0	0	0	0	0	98.7
Cc1ccc(Cn2ncc(Cl)c(Cl)c2=O)cc1	0	0	0	0	0	0
N#C/C(=C\c1ccc(-c2cccc([N+](=O)[O-])c2)o1)C(=O)Nc1nc(-c2cccs2)cs1	0	0	0	0	78.5	0

High-throughput results (PubChem)
